Among the data in ChEMBL document CHEMBL4513216, “Probing the Open Global Health Chemical Diversity Library for Multistage-Active Starting Points for Next-Generation Antimalarials” (ACS Infect Dis, 2020) are INHIBITION values, retold here.

The campaign covered roughly 68,000 compounds. About 2,700 (4%) showed an effect of 50% or more. The entries come from a sample that favours strong results as a whole.

The experiment concerns Plasmodium berghei. In words: Screen against P. berghei liver stage (PbLuc), transformed with Luciferase, at 2uM. The class given is functional, HepG2. Conditions: tested at 2 uM.
As for `CC(C)c1nc(O)c2nnn(C[C@H]3CCCN(Cc4cccs4)C3)c2n1`, the INHIBITION worked out at 4.91%.

With `COc1cc(F)c(S(=O)(=O)N2CCN(C)Cc3ccccc32)cc1OC`, the INHIBITION is -50.8%.

As for `CCOCCN1CCN(Cc2nnc(C3CC3)o2)CC1`, the INHIBITION amounted to 51.7%.

For the compound `CC(NC(=O)COCC(F)(F)F)c1nnc2n1CCCCC2` (stereo unspecified), the INHIBITION is reported as 15.08%.

`CCc1nnsc1C(=O)NC1CCN(CCOc2ccc(Br)cc2)CC1`: the INHIBITION is reported as 62.51%.

`O=C1CC(c2ccc(C(=O)O)cc2)c2ncn(-c3ccccc3)c2N1` (stereo unspecified): the INHIBITION amounted to -29.53%.

For `CC(C)N1[C@H](Cn2cncn2)C[C@@H]2CN(Cc3cccs3)CC[C@@H]21`, the INHIBITION is on record as 13.25%.

As for `COc1ccc(Oc2nccnc2C2CCN(C(C)=O)CC2)cc1`, the INHIBITION was 12%.

With `Cc1cc(C)n(C2=NC(NCCCO)c3c(sc4c3CCCC4)N2)n1` (stereo unspecified), the INHIBITION worked out at 30.54%.

Regarding `C=C(C)CNc1ccc(C(=O)N(CC)Cc2nccn2C)cn1`, the INHIBITION is listed as -13.51%.

Consider `C[C@H](NC(=O)C1CCCC1)c1nc2cc(-c3ccc(F)cc3)ncn2n1`, for which the INHIBITION amounted to 39.48%.

As for `O=C(Cn1cccnc1=O)NCc1cccnc1OCC(F)(F)F`, the INHIBITION is 3.95%.

In the case of `CCN1CCC(CNC(=O)C(c2ccccc2F)N(C)C)(N(C)C)CC1` (stereo unspecified), the INHIBITION was determined as 46.58%.

Regarding `CC(C)n1c(C2CCCN(CC(=O)NC(N)=O)C2)nc2ccccc21` (stereo unspecified), the INHIBITION is listed as 0.31%.

On to `CN1CCC(N(CCc2ccccc2)C(=O)COCC2CCCO2)CC1` (stereo unspecified), for which the INHIBITION amounted to 42.79%.

In the case of `Cc1cnc(NCc2ccncc2)nc1-c1cnn(C)c1`, the INHIBITION turned out to be 72.34%.

Take `CCN(Cc1ccc(C#N)cc1F)C(=O)C(C)(C)C`: the INHIBITION is on record as 0.53%.

Consider `c1csc(COC[C@H]2CCC[C@]23CN(Cc2ccoc2)CCO3)n1`, for which the INHIBITION was determined as 36.29%.

As for `COc1ccc(C(=O)C2CCCN(Cc3cc(C)n[nH]3)C2)c(OC)c1` (stereo unspecified), the INHIBITION was 15.08%.

For `O=C(NCC1CCCO1)N1CCN(Cc2ccc3c(c2)CCO3)CC1` (stereo unspecified), the INHIBITION turned out to be 78.42%.

Regarding `CCc1nc(C2CCCN2Cc2ccno2)no1` (stereo unspecified), the INHIBITION is reported as -62.13%.

For `COc1ccc(CNCc2ccnc(N3CCCCC3)c2)cc1OC`, the INHIBITION amounted to 30.91%.

Take `CN(Cc1cncs1)C1CCN(C(=O)OC(C)(C)C)CC1`: the INHIBITION amounted to 12.83%.

Turning to `O=C([C@H]1CCCN1)N1CC2(CCNCC2)c2cc(Cl)ccc21`, the INHIBITION is 0.57%.

Regarding `CC(C)(C(=O)N1CCC(C(N)=O)C1)c1ccccc1F` (stereo unspecified), the INHIBITION turned out to be 60.9%.

As to `O=C(CCC1CCCC1)N1CCCC(c2ncc3c(n2)CCNC3)C1` (stereo unspecified), the INHIBITION is 24.89%.

For the compound `O=C(C1CC(c2ccccc2)=NO1)N1CCCCc2ccccc21` (stereo unspecified), the INHIBITION was 24.84%.

Consider `CCOCCC(=O)Nc1cccc(Cl)c1COC`, for which the INHIBITION was 1.06%.

Consider `Cc1cnn(CC2CN(Cc3nc(C4CC4)no3)CCO2)c1` (stereo unspecified), for which the INHIBITION is -18.67%.

Take `COC(=O)c1sc2cccc(F)c2c1CNC(=O)C1CCCO1` (stereo unspecified): the INHIBITION came out at 50.3%.

On to `Cc1c(NC(=O)CN2CCN(C3CCCC3)C(=O)C2)cnn1C`, for which the INHIBITION came to 17.24%.
